Here are results for 14 compounds from PubChem BioAssay (NCI).

What all share (assay): NCI-60 one-dose screen, 48 h (100 = growth as untreated, 0 = no growth, -100 = all killed)
What all share (details): 10 µM unless noted

In test [1] the test system is NCI-H23 lung.
Test [2] deals with NCI-H226 lung.
Test [3] has as its system NCI-H322M lung.
Test [4] concerns HOP-62 NSCLC.
The test system of test [5] is NCI-H460 lung.
Test [6] deals with HOP-92 NSCLC.
Test [7] relates to NCI-H522 lung.
Test [8] has as its system A549/ATCC NSCLC.
Test [9] has as its system 786-0 renal.
The test system of test [10] is COLO 205 colon.

This is part of a sample that, as a whole, favours compounds with a hit. Of some 83,000 tested, about 20% had one in any assay.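 Testing used 96-well plates and a 48-hour single-concentration exposure. Example: -40 means 40% of the starting cells died.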 Values without a mark were called inactive. Calls of active or inactive are those of the source. The calls were made as follows: active = growth percent below 10; inactive = the rest.

For `O=c1[nH]c2ccccc2cc1-c1nc2ccncc2[nH]1`, the growth in test [1] was 85%; in test [2], 79.6%; in test [3] it was 110%; in test [4], 101%; in test [5], 62.4%; in test [6], 64.3%. Also, the growth in [7] was 90.7%; in [8] it was 90.4%; in test [9], 88.6%; in test [10], 83.3%.

Take `CN1CCN(C(=O)[C@@]2(C)CC[C@]3(C)CC[C@]4(C)C(=CC[C@@H]5[C@@]6(C)CC[C@H](OC(=O)c7cccnc7)C(C)(C)[C@@H]6CC[C@]54C)[C@@H]3C2)CC1`: the growth was 75.3% in [1]; 95.2% in [2]; 94.9% in test [3]; 83.7% in test [4]; 11.7% in test [5]; 79.2% in [6]. In addition, the growth was 98.6% in test [7], 69.8% in test [8], 13% in test [9] and 68.3% in test [10].

On to `O=C(O)c1cn(C2CC2)c2cc(N3CCN(C(=O)CSc4nnc(-c5ccc(Cl)cc5)n4-c4ccccc4)CC3)c(F)cc2c1=O`, for which the growth is 96.2% in [1]; 98.8% in test [2]; 110% in [3]; 80.7% in test [4]; 104% in [5]; 79.6% in test [6]. The growth in [7] was 72.7%; in test [8], 94.3%; in [9], 104%; in test [10] it was 109%.

For the compound `NC(=O)C(O)(c1ccccc1)c1ccccc1`, the growth in test [1] is 101%; in test [2] it was 99.2%; in test [3], 105%; in test [4], 91.6%; in [5] it was 104%; in test [6] it was 83.2%. In addition, the growth is 84.2% in test [7], 91% in test [8], 102% in test [9] and 115% in [10].

For `Cc1cccc2nc3c(n12)C(=O)C(=O)c1ccccc1-3`, the growth in test [1] was 39.6%; in [2] it was 80%; in test [3] it was 90%; in test [4], 26%; in test [5] it was 37.3%; in test [6] it was 92.6%. Besides, the growth in [7] is 43.8%; in test [8] it was 61.2%; in [9] it was 106%; in test [10] it was 98.3%.

For the compound `CC(=O)ON1CCCC(P(=O)(OCOC(=O)C(C)(C)C)OCOC(=O)C(C)(C)C)C1=O` (centres undefined), the growth was -16.6% (active) in test [1]; -4.94% (active) in test [2]; -10.6% (active) in [3]; 5.37% (active) in [4]; 2.52% (active) in [5]; -6.66% (active) in test [6]. For the same compound, the growth in test [8] is 7.74% (active); in test [9] it was 12.3%; in [10] it was 2.35% (active).

Take `COc1cc(-c2csc(NC(=O)Nc3ccc(Cl)cc3)n2)cc(OC)c1OC`: the growth in test [1] is 11.3%; in test [2], 32.6%; in test [3] it was 64.8%; in test [4], 38.5%; in test [5], 24.9%; in [6] it was 7.26% (active). Moreover, the growth in test [7] is 3.25% (active); in test [8], 17.8%; in test [9], 47.5%; in test [10], 13.2%.

As for `Cc1nnc(/N=C2\NC(=O)/C(=C/c3ccc(N(C)C)cc3)S2)s1`, the growth in [1] is 81.7%; in test [2], 89.2%; in test [3] it was 85.5%; in test [4] it was 65.8%; in [5], 33.2%; in test [6], 85.1%. Further, the growth in test [8] was 63.5%; in [9], 76.8%; in test [10], 98.7%.

For `CCCCc1nc(Cl)c(C2CC(c3ccc(Cl)cc3)=NN2c2cc(Cl)cc(Cl)c2)[nH]1` (centres undefined), the growth in test [1] is 69.5%; in test [2], 92.3%; in test [3], 70.6%; in [4], 52.9%; in test [5], 30.2%; in test [6], 94%. The growth in test [8] is 8.64% (active); in test [9], 41.3%; in test [10], 96.1%.

For `COc1cc(C2=NNC(c3ccc(N(C)C)cc3)C2)cc(OC)c1OC` (centres undefined), the growth in [1] was 36.1%; in test [2] it was 62.2%; in test [3], 46.2%; in test [4] it was 36.4%; in [5] it was 10.5%; in test [6] it was 29.2%. Also, the growth is 24.5% in [8], 23% in test [9] and 5.74% (active) in [10].

With `O=C(Nc1ccccc1)NS(=O)(=O)c1c[nH]c(=S)[nH]c1=O`, the growth in [1] was 92.3%; in test [2], 105%; in test [3], 104%; in test [4], 72.4%; in test [5], 106%; in test [6], 115%. Also, the growth in [8] was 80.7%; in [9] it was 95.7%; in test [10] it was 96.5%.

With `COC(=O)/C=C/c1cc(OC)c2c(c1)[C@@H](C(=O)OC)[C@H](c1ccc(OC)c(OC)c1)O2`, the growth in [1] was 38.9%; in [2] it was 79.4%; in test [3] it was 98.3%; in [4], 24.9%; in test [5] it was 59.7%; in test [6] it was 66.8%. For the same compound, the growth is 22.1% in test [7], 67.2% in [8], 37.9% in test [9] and 23.9% in test [10].

For the compound `COc1cc2c(cc1OCCCOc1cc3c(cc1OC)C(=O)N1CC(F)(F)C[C@H]1C=N3)N=C[C@@H]1CC(F)(F)CN1C2=O`, the growth was 5.01% (active) in [1]; -20.1% (active) in test [2]; 29% in test [3]; 11.1% in test [4]; 7.32% (active) in [5]; -35.4% (active) in [6]. Also, the growth in test [7] is -26.4% (active); in test [8], 36.1%; in test [9], -22.8% (active); in [10] it was 3.85% (active).

Regarding `C=C1C(=O)O[C@H]2[C@H]1CC/C(COC(=O)CCCCCCCCC(=O)OC/C1=C/CC[C@@]3(C)O[C@H]3[C@H]3OC(=O)C(=C)[C@@H]3CC1)=C\CC[C@@]1(C)O[C@@H]21`, the growth in [1] is -37.5% (active); in test [2] it was 1.19% (active); in [3] it was 83.9%; in test [4], 60.2%; in test [5], 27.1%; in test [6] it was -25.9% (active). In addition, the growth in [8] is 77.1%; in [9] it was -29.1% (active); in test [10], -46.4% (active).
